Bioassay records (PubChem)
Sampled rows, rich in hits. Any-hit rate of the full collection: about 27%.
sEH act = soluble epoxide hydrolase (human) activation; purified human sEH enzymatic activity, activator screen; activation, % at 2 µM; actives 0.04% (n = 91,000); AID 717; in the data active means activation above about 37%
CYP2C19 inhib = human CYP2C19 inhibition; P33261; CYP2C19 Supersomes, luciferin-H EGE luminescence, 30 min; inhibition, % at 5 µM; actives 21% (n = 96,000); AID 778;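 active means CYP2C19 inhibition above a set limit at 5 µM in the primary screen, cut at about 50% in these data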;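 further: plate controls were negative control wells for no effect and 2.5 mM tranylcypromine positive control for full effect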
CYP2C9 activ = activators of human CYP2C9. P11712. recombinant CYP2C9, luciferin-H conversion, luminescence; active compounds read high; factor 1 = untreated enzyme, 0 = blocked. activation factor at 5 µM. actives 1.4% (n = 96,000). AID 1024;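 active means activation factor of 2 or more for CYP2C9 at a 5 µM dose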;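 further: 0 = sulfaphenazole-blocked wells and 1 = vehicle-only wells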
Target sequence (P11712 whole entry, looked up): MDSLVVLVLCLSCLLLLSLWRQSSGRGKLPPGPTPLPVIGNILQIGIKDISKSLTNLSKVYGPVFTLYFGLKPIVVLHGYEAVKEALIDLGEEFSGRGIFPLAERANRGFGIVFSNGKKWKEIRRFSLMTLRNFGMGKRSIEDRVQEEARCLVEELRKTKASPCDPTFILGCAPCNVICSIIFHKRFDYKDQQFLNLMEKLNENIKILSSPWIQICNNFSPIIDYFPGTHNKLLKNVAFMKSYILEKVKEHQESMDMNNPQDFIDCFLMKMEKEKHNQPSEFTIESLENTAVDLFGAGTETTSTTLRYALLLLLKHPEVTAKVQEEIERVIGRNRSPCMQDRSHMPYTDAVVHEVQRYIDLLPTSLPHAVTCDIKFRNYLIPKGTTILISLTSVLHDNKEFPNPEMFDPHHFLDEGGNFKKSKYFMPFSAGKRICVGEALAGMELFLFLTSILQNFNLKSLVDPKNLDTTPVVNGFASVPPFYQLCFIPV
sEH inhibitor = blocks human soluble epoxide hydrolase activity; P34913; recombinant human sEH enzymatic activity assay; inhibition, % at 2 µM; actives 0.34% (n = 91,000); AID 707; in the data active means inhibition above about 80%
CYP2C19 activ = activators of human cytochrome P450 2C19 | P33261 | recombinant CYP2C19, luciferin-H EGE luminescence; active compounds read high; 0 = fully inhibited enzyme, 1 = untreated enzyme | activation factor at 5 µM | 96,000 tested, under 10 active;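 active means activation factor of at least 2 at 5 µM in the primary screen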;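 further: 0 = wells with 2.5 mM tranylcypromine and 1 = vehicle-only wells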
CYP2C9 inhib = blocks human cytochrome P450 2C9; inhibition, % at 5 µM; AID 777; CYP2C9 Supersomes, luciferin-H conversion, luminescence; actives 20% (n = 96,000);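 active means blocking of liver enzyme CYP2C9 beyond about 50% at 5 µM, limit read from the data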
Numbers without * were called inactive; x = no result shown.

SMILES	sEH act	CYP2C19 inhib	CYP2C9 activ	sEH inhibitor	CYP2C19 activ	CYP2C9 inhib
Cc1ccc(S(=O)(=O)NC(C)CCc2ccccc2)cc1 (stereo not drawn)	1	10	0.6	1	0.9	40
COc1ccc(-c2[nH]ncc2/C=N\NS(=O)(=O)c2ccc(Cl)cc2)cc1	1	90*	0.3	1	0.1	68*
COc1cc2c(cc1NS(=O)(=O)N1CCCC1)oc1ccccc12	8	82*	2*	-10	0.2	-95
COc1ccc(OC)c(N(CC(=O)Nc2ccc(NC(C)=O)cc2)S(C)(=O)=O)c1	-8	0	0.6	10	1	41
Cc1cc(C)c(O)c(-c2cc(C(=O)Nc3ccc(S(=O)(=O)N4CCOCC4)cc3)[nH]n2)c1	-12	-3	0.7	14	1	31
CCOC(=O)Cc1csc(NC(=O)CCCCCN2C(=O)c3cccc4cccc(c34)C2=O)n1	-1	x	x	7	x	x
CC1CC(C)CN(C(=O)CSc2nnc(-c3ccc(Cl)cc3)o2)C1 (stereo not drawn)	x	81*	0.9	x	0.2	6
COc1ccccc1OCCCn1cc(C#N)c2ccccc21	13	100*	0	-10	0	95*
Cc1ccc(S(=O)(=O)N2CCC(C(=O)NCc3ccncc3)CC2)cc1	-1	84*	0	0	0.2	99*
Cc1ccc(S(=O)(=O)N2CCN(C(=O)Cc3ccccc3)CC2)cc1	10	64*	0.7	-9	0.4	33
CC1(C)CC(=O)C2=C(C1)c1c(ccc3ccccc13)NC2c1ccc(Br)o1 (stereo not drawn)	-4	75*	0	4	0.3	96*
Cc1cc(NC(=O)CSc2nc3ccccc3s2)no1	1	34	0.7	-2	0.7	26
COCc1cc(=O)n2[nH]c(-c3cccc(Br)c3)cc2n1	-5	95*	0.5	6	0	50
Cc1occc1-c1nnc(SCC(=O)Nc2ccccc2N2CCCCC2)n1C	-9	45	0.7	10	0.5	28
CS(=O)(=O)Nc1ccc2c(c1)C(=O)OC2	3	-10	1.1	-5	1.1	-12
COc1cccc(Cn2cnc3c(NS(=O)(=O)c4cccc(Cl)c4Cl)c(C)c(C)cc32)c1	0	84*	0	2	0.2	96*
COc1ccc(C2C(=O)N(CCc3ccccc3)CC(=O)N2C2CCCCC2)cc1 (stereo not drawn)	-30	14	0.7	31	0.9	30
COc1cccc(C2=CC(c3ccccc3)n3ncnc3N2)c1 (stereo not drawn)	2	55*	0.4	-4	0.5	55*
NCCCCCc1nnc(SCC(=O)c2ccc(Cl)cc2)o1	-4	59*	0.2	3	0.4	75*
O=C(Nc1ccccc1)N1CCCC1	-5	-8	0.9	5	1.1	14
Cc1ccc2c(CC(=O)N3CCc4ccccc43)coc2c1	0	79*	0.6	0	0.2	43
CC1(C)Cc2c(c(-c3ccco3)[nH]c(=O)c2C#N)CS1	x	-11	1.2	x	1.1	-17
Cc1ccc(Nc2nc3c(c(=O)[nH]c(=O)n3C)n2Cc2ccc(F)cc2)cc1	4	x	x	-4	x	x
CSc1nsc(SC)c1NC(=O)OCc1ccccc1	12	89*	0.7	-13	0.1	28
CC(C)C1C(=O)NC(=S)N1S(=O)(=O)c1ccc(C(C)(C)C)cc1 (stereo not drawn)	-8	-8	0.6	9	1.1	37
SMILES	sEH act	CYP2C19 inhib	CYP2C9 activ	sEH inhibitor	CYP2C19 activ	CYP2C9 inhib
Cc1ccc(-c2cc(C(F)F)n3ncc(C(=O)Nc4c(C)nn(Cc5ccccc5Cl)c4C)c3n2)cc1	-2	17	0.1	2	0.8	89*
Cc1csc(NC(=O)CSc2nnc(-c3ccoc3C)n2Cc2ccco2)n1	0	85*	0.1	1	0.2	88*
O=C(Cn1cnc2c(oc3ccccc32)c1=O)NCC1CCCO1 (stereo not drawn)	13	-2	0.8	-11	1	17
CCOC(=O)c1c(NC(=O)c2nn(CC)cc2Br)c(C#N)nn1-c1ccccc1	-5	64*	0.5	10	0.4	50
COc1ccc(NC(=O)CSc2nnc(Cc3cccn3C)n2-c2ccc(F)cc2)cc1OC	6	-10	0.9	-6	1.1	8
COC(=O)C(NC(C)=O)(Nc1ccc(Br)cn1)C(F)(F)F (stereo not drawn)	x	82*	0.7	x	0.2	29
O=C1c2ccccc2C(=O)N1CCn1c(=O)oc2ccccc21	-8	32	1.1	11	0.7	-9
Nc1cc(CN2C(=O)c3ccccc3C2=O)cc(Cl)c1O	-4	14	3.5*	3	0.9	-254
Cc1ccc(C)c(N(C(=O)CS(=O)CC(=O)Nc2ccc3c(c2)OCO3)C(C)C(=O)NC2CCCC2)c1 (stereo not drawn)	4	x	x	-4	x	x
O=C(CSc1nc2c(c(C(F)(F)F)n1)CCc1ccccc1-2)NCc1ccccc1	0	x	x	5	x	x
O=S(=O)(NC1CC1)c1ccc(S(=O)(=O)N2CCCC3(CCCCC3)C2)cc1	5	26	0.5	-4	0.7	49
CCN(CC)C(=O)c1sc2[nH]c(=S)n(-c3ccccc3)c(=O)c2c1C	0	11	1.2	3	0.9	-20
Cc1ccc(CC(=O)N2CC(C)OC(C)C2)cc1 (stereo not drawn)	2	18	1	2	0.8	-2
CCOc1cc(C(=O)CSc2nnc(CNc3ccc(Cl)cc3)o2)ccc1NC(=O)CC	11	42	0.7	-12	0.6	31
COC(=O)c1c(-c2ccc(Br)cc2)noc1N	-6	78*	0.5	3	0.2	50
NC(=O)CSc1nc(-c2ccccc2Cl)ns1	6	42	0.7	-8	0.6	26
Fc1cccc(Cl)c1CNCc1ccccc1Cl	9	86*	0.7	-6	0.1	30
O=S(=O)(c1ccc(C2=CSC3=NCCN23)cc1)N1CCOCC1	3	56*	0.9	-4	0.4	11
CCCCNCC(=O)Nc1sc(C)c(C)c1C(=O)OCC	-4	x	x	3	x	x
c1ccc(CN(Cc2cccs2)C(c2cccs2)c2nnnn2C2CCCC2)cc1 (stereo not drawn)	-1	32	0.6	3	0.7	41
Cc1ccc(C2=NN(C(=S)Nc3ccccc3)C(c3ccco3)C2)cc1 (stereo not drawn)	9	24	0.5	-10	0.8	52*
COC(=O)c1cc2oc(C)cc2n1CC(=O)Nc1ccc(OC)c(OC)c1OC	7	59*	0.4	-5	0.4	63*
O=C(Nn1c(Cc2cccs2)nc2ccccc2c1=O)c1ccc(F)c(F)c1	-3	x	x	6	x	x
CC1CCC(C(C)C)C(OC(=O)CSc2nnc(N)s2)C1 (stereo not drawn)	-3	66*	0.6	5	0.3	40
